Bioassay records (PubChem)
Pf Dd2 inh: qHTS Primary assay for Inhibitors of Plasmodium falciparum Dd2 growth in vitro | P. falciparum Dd2 growth, SYBR Green, 72 h | Potency, µM (titrated, usually from 28.9 µM), for inactives: at the highest dose activity, negative = inhibition, usual class: inhibitors | 120,000 tested, 4.3% active | AID 1347417, 2020; active = well fitted inhibition curve with a large enough effect;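 note: plate controls were DMSO vehicle for no effect and reference drug for full effect; nearly all actives have a fitted effect of over 65% in size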
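Infected erythrocytes (Dd2, 0.3% parasitemia, 2.5% hematocrit final) are added to compound in RPMI-1640/Albumax II medium, grown 72 h at 37C in low oxygen, then lysed with saponin/Triton-X containing SYBR Green and read by fluorescence.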
* marks the source's active call; other numbers are inactive results; i = inactive; [ ] = dose if it differs, or a comment. Only a selection was taken, and hits are over-represented in it overall. Potency is the fitted concentration of half-maximal effect.

SMILES	Pf Dd2 inh
COc1cc(NC(=O)O[C@@H]2CC[C@]3(C)C(CC[C@@H](O)[C@H]3CC(=O)N3CCCCC3)[C@]2(C)CO)cc(OC)c1OC (stereo partly drawn)	5µM*
COc1cc(CNC(=O)[C@H]2CCC[C@H]2NC(=O)c2ccncc2)cc(OC)c1	-6%
CCn1cc(S(=O)(=O)NCCc2ncc(C)n2Cc2ccc(F)cc2)cn1	6.3µM*
CCCN(CCC)CCCNC(=O)c1cc2c(=O)n(C)c3ccccc3c2s1	10µM*
CN(C)c1ccc(C(=O)NC[C@H]2O[C@@H](CO)[C@@H](O)[C@H]2N2CCN(c3ccccn3)CC2)cc1	-17%
N#Cc1cccnc1N1CC[C@@H](N2CCC(O)CC2)[C@H](O)C1	-4%
CCCS(=O)(=O)c1c(S(=O)(=O)CCC)c2cc(C(C)(C)C)ccn2c1C(=O)c1ccc(OC)c(OC)c1	2.8µM*
C=CCCC(CN1CCCC1)Oc1ccc(C(=O)NCC)cn1 (stereo not drawn)	3.2µM*
CCOC(=O)N1CCN(C(=O)c2ccc3c(c2)N(Cc2ccccc2F)C(=O)c2ccccc2S3=O)CC1 (stereo not drawn)	i
Cc1cccc(C(C)(C)C)c1NC(=O)N1CCN2C(=O)CNC(=O)C2C1 (stereo not drawn)	-2%
Cc1ccc(NC(=O)Cn2c(N(C)Cc3ccccc3)nc(C)cc2=O)c(C)c1	i
COc1ccc(S(=O)(=O)N2C[C@@H]3C[C@H](C2)c2c(NC(=O)c4cncnc4)ccc(=O)n2C3)cc1	-9%
Cc1nc2c(c(-c3ccc(O)cc3)n1)CN(Cc1cncs1)CCC2	3%
C[C@]1(CO)[C@H]2Cc3sc(NC(=O)c4ccc(F)cc4)nc3[C@@H](CC(=O)N3CCCCC3)[C@]2(C)CC[C@H]1O	i
CCCCc1cc(C[C@@H]2C[C@H](NC(=O)NCC)C2(C)C)no1	i
COCCNC(=O)c1ccc(OC2CCN(Cc3ncc[nH]3)CC2)c(Cl)c1	-23%
CC(=O)N1CCc2nn(CC(=O)Nc3ccccc3C)c(=O)cc2C1	-16%
O=C(Nc1cccc(F)c1)C1CCN(S(=O)(=O)c2ccc3[nH]c4c(c3c2)CCCCC4)CC1	11µM*
Cc1c(CN2C[C@@H](CN(C)CCO)[C@@H](CO)C2)[nH]c2c(Cl)cccc12	13µM*
CN(C)CCNC(=O)Cn1nc(N2CCN(c3ccccc3)CC2)ccc1=O	51%
CCN(CC)Cc1nc(C2(O)CCN(CC3CC3)CC2)cs1	-22%[44.1 µM]
O=[S+]1([O-])NC2(CCN(Cc3ccc(OC(F)(F)F)cc3)C2)CNc2ccccc21 (stereo not drawn)	-1%
O=C(C1CC1)N1CC(Oc2ccccc2-c2nc(-c3cnccn3)no2)C1	7.9µM*
CCCCN(C)CCCNC(=O)c1cc(-c2ccc(Br)s2)nc2ccccc12	11µM*
Cc1cc(Nc2cccc(C(F)(F)F)c2)nc2ccc(NC(=O)c3cncc(Br)c3)cc12	0.18µM*
SMILES	Pf Dd2 inh
CC1CCN(S(=O)(=O)c2ccc3c(c2)oc(=O)n3CC(=O)O)CC1	22%
COc1ccc(-c2cnc3n[nH]c(-c4ccc(OC)c(F)c4)c3n2)cn1	i
O=C([C@@H]1C[C@H](F)CN1S(=O)(=O)c1cccc(Br)c1)N1CCCCC1	1%
CCNC(=O)[C@@H]1C[C@H](NC(=O)c2ccc(CC)s2)CN1C1CCOCC1	-8%
COC[C@@H]1CN(c2ncccn2)C[C@H]1C(=O)NCC(F)(F)F	5%
CCc1cccc(NS(=O)(=O)c2ccc3c(c2)CC(C)N3C(=O)C2CC2)c1 (stereo not drawn)	-16%
O=C([C@@H]1C[C@H](Oc2cccnc2)CN1S(=O)(=O)Cc1ccccc1F)N1CCCC1	34%
Cn1c(Cn2ccnc2)nnc1C1CCCN(C(=O)c2ccc(CO)o2)C1 (stereo not drawn)	2%
CC(NC(=O)C1CCN(C(=O)c2ncn3c2COC(c2ccccc2)C3)CC1)c1ccc(F)cc1 (stereo not drawn)	i
CC(C)(Oc1ccc(Cl)cc1)C(=O)Nc1ccc(-c2nc3ncccc3o2)cc1	i
COc1ccc(C(=O)CC2(O)C(=O)N(Cc3ccccc3Cl)c3ccccc32)cc1 (stereo not drawn)	9%
COc1ccc(Nc2ncc3c(n2)CCN(Cc2ccc(Br)s2)C3)c(OC)c1	10µM*
O=C(NC1CC(=O)N(c2cccc(F)c2)C1)c1ccc(S(=O)(=O)N2CCOCC2)cc1 (stereo not drawn)	40%
Cc1noc(C)c1C(=O)N1CCC2(CC1)NCCc1c2[nH]c2ccccc12	-24%
COC1C(=O)N(C2CCN(C(=O)c3cnccn3)CC2)C12CCOCC2 (stereo not drawn)	1%
O=C1N(C2CCOCC2)C[C@H]2CN(Cc3cccc(Cl)c3)CCN12	i
COc1ccc(-c2nn(-c3ccccc3C)cc2CN2CCCOCC2)cc1F	i
CCOc1ccccc1NC(=O)N1c2ccccc2Sc2ccccc21	13µM*
COc1ccc2[nH]cc(CCNC(=O)Nc3ccccc3)c2c1	20%
COc1ccc(Cc2nc3nccc(-c4ccc5c(c4)OCCCO5)n3n2)cc1	-7%
O=S(=O)(c1ccccc1)N1CCn2c(nnc2[C@@H]2C[C@@H](O)CN2Cc2cccnc2)C1	22%
Cc1ccc(NCc2ccccc2-c2nnc(-c3ccccc3Cl)o2)cc1Cl	-24%
Cc1ccc(O[C@H]2CCOC[C@H]2NC(=O)C2CCS(=O)(=O)CC2)cn1	-10%
CCOc1ccccc1CN1CC(CO)C2(CCNCC2)C1 (stereo not drawn)	i
Cc1cccc(Cn2c(=O)n(CC3CCC(C(=O)NC(C)C)CC3)c(=O)c3sccc32)c1 (stereo not drawn)	-5%
SMILES	Pf Dd2 inh
COCCNC(=O)C[C@@H]1c2nc(NC(=O)c3ccnc(Cl)c3)sc2C[C@@H]2[C@](C)(CO)[C@H](O)CC[C@]21C	-21%
O=C(Cc1c[nH]c2ccccc12)NC1CCc2nn(CC3CC3)c(=O)n2CC1 (stereo not drawn)	13%
COC(=O)c1ccc(CN2C(=O)[C@@H]3C[C@@H](O)CN3C3(CN(CC4CC4)C3)C2=O)cc1	23%[44.1 µM]
CC(=O)c1cc(CC(=O)N[C@@H]2COCC[C@@H]2OCc2ccccc2)cs1	8%
O=C(Nc1cccc(-c2nnc3n2CCCC3)c1)c1ccccn1	i
Cc1ccc(CN2CCc3oc(C)c(C(=O)N4CCC(C(N)=O)CC4)c3C2)cc1	-20%
COc1ccc(N2CC(C(=O)N3CCC(C(=O)N4CCN(Cc5ccccc5)CC4)C3)NC2=O)cc1 (stereo not drawn)	0%
CCCCOCCCNC(=O)c1c(C)noc1-c1ccc(OC(F)(F)F)cc1	i
COc1ccc(OC)c(NC(=O)c2cnc(N3CCCC3)nc2C)c1	26%
Cc1ccn(CCC(=O)N2CCCC2C(=O)Nc2cccc(-n3cccn3)c2)n1 (stereo not drawn)	-1%
COC(=O)[C@H](NC(=O)C1=C[C@@H](NC(=O)Nc2ccc(C)cc2)[C@@H](O)[C@H](O)C1)C(C)C	0%[44.1 µM]
CCOc1ccc(CN(CCc2ccc3c(c2)OCO3)Cc2ccc(C)cc2)cc1	10µM*
Cc1ccc(N2CCN(C(=O)c3noc(-c4ccc(F)cc4)n3)CC2)c(C)c1	58%
CC(=O)NCC(=O)N1C[C@@H](COc2cccnc2)[C@H](c2ccccn2)C1	21%
COc1cc(NC(=O)C2(Cc3ccccc3)CCCCC(=O)N2)cc(OC)c1 (stereo not drawn)	i
CCCN(CCC)CCCNC(=O)Cn1ncc2c3ccccc3n(Cc3ccccc3F)c2c1=O	5µM*
